KB-3-1 tox = kills parental KB-3-1 adenocarcinoma cells; Potency, µM (highest dose often 46.1 µM), actives largely listed as cytotoxic; hit rate 1.4% among 400,000; KB-3-1 viability, CellTiter-Glo ATP luminescence, 72 h; also: % is scaled to controls: 0 for no effect and ±100 for the full control effect; nearly all actives have a fitted effect of over 60% in size
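Here the drug-naive KB-3-1 line serves as comparator for MDR sub-line selectivity; cells received compound titrations, 72 h at 37 °C, then CellTiter-Glo readout.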
KB-V1 MDR tox = kills drug-selected multidrug resistant KB-V1 cells; KB-V1 MDR cells viability, CellTiter-Glo, 72 h; Potency, µM (highest dose often 46.1 µM), usual class: cytotoxic; hit rate 3.4% among 400,000; also: % is scaled to controls: 0 for no effect and ±100 for the full control effect; nearly all actives have a fitted effect of over 60% in size
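In this primary screen, KB-V1 cells overexpressing P-gp are incubated with library compounds (lowest to highest concentration) for 72 h at 37 degrees C before a luminescent ATP viability read.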
MCF10A rereplic = DNA re-replication induction in MCF 10a cells; MCF 10A DNA re-replication, Hoechst nuclear intensity, 48 h; Potency, µM (series often up to 46.1 µM), inactives show top-dose activity, positive = re-replication, actives largely listed as activators; hit rate 2.9% among 350,000; also: % of control where 0% means no effect; nearly all actives have a fitted effect of over 50% in size
RGS4 inhibitor = human RGS4 inhibition. P49798. Transcreener GDP fluorescence polarization, RGS4-accelerated GTP hydrolysis. Potency, µM (highest dose often 114 µM), for inactives: top-dose activity change, negative = inhibition, usual class: inhibitors. hit rate 0.039% among 390,000. AID 504845; also: % is scaled to controls: 0 for no effect and ±100 for the full control effect; nearly all actives have a fitted effect of over 75% in size
Target sequence (P49798 whole entry, looked up): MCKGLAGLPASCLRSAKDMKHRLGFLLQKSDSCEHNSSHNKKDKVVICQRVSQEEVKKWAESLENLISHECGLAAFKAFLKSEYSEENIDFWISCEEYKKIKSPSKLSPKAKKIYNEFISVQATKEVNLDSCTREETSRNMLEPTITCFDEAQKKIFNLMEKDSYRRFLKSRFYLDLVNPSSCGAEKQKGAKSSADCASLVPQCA
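MLSMR compounds (23 nl, pin-transferred) preincubated 10 min at room temperature with a 500nM (2x) first reagent, then RGS4 at 900nM (2x) plus Transcreener GDP mix added; fluorescence polarization (620/688 nm) read before and after 90 min at 30 °C.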
SW480 rereplic = DNA re-replication induction in SW480 cells. SW480 DNA re-replication, Hoechst DNA content imaging, 48 h. Potency, µM (highest dose often 46.1 µM), for inactives: top-dose re-replication activation, most hits filed as activators. hit rate 1.8% among 340,000. AID 624297; also: % of control where 0% means no effect; nearly all actives have a fitted effect of over 55% in size
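250 cells/well; 23 nL cpd via pin tool; 48 hr, 37 C, 5% CO2; Hoechst 40 min; imager read of total nuclear intensity, ex 405/em 500-530 nm.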
TSG101-PTAP inh = blocks PTAP/TSG101 interaction to inhibit HIV-1 budding; Fluorescence polarization, FITC-PTAP peptide / Tsg101 binding; Potency, µM (highest dose often 115 µM), inactives show at the top dose activity change, negative = inhibition, actives largely listed as inhibitors; 340,000 tested, under 10 active; active = well fitted inhibition curve with a large enough effect in the main read-out, with a control signal flat, not every such curve was filed as active; inconclusive = small, poorly fitted or top-dose-only effect, or effect the other way, or a change in a side signal; inactive = no such curve, though single readings can be large or run the other way; also: % of control where 0% means no effect
Target sequence (Q99816 whole entry, looked up): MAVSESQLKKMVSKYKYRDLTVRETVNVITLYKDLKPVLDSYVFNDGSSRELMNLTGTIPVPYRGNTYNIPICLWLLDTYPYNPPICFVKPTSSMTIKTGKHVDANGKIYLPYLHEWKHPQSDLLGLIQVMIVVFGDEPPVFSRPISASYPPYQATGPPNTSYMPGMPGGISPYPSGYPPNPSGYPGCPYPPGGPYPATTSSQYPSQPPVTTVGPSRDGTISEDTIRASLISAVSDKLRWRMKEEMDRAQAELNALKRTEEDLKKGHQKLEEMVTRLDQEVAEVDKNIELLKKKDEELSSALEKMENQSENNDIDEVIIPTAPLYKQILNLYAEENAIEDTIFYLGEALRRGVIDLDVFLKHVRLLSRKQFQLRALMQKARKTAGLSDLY
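FP read-out: FITC-PTAP peptide, 50 nM final, binding Tsg101 binding domain, 10 uM final; 20 min, r.t.; 10 mM HEPES pH 7.5, 0.15 M NaCl, 0.01% Tween 20, 3 mM EDTA, 0.1 mM TCEP.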
Starred values were filed as active, the others as inactive; i = inactive; ? = inconclusive; / = not tested or not shown; [ ] = remark or other dose. Most compounds without a hit are left out; they make up all but 6.6% or so of the library. Unless noted, calls follow the shape of the dose curve; as a rule, active = well fitted curve in the direction sought with a large enough effect; inconclusive = small, poorly fitted or top-dose-only effect, or another doubt; inactive = no such curve, though single readings can be large; an effect the other way counts as inactive or inconclusive. Potency is read from the fitted curve at half-maximal effect.

SMILES	KB-3-1 tox	KB-V1 MDR tox	MCF10A rereplic	RGS4 inhibitor	SW480 rereplic	TSG101-PTAP inh
CCOC(=O)c1ccc(NC(=O)Cn2ncc(Cl)c(Cl)c2=O)cc1	?	?	2.6µM*	-45%	2.6µM*	-3%
COc1ccc([N+](=O)[O-])cc1NCc1ccccc1	?	?	3%	20%	1%	-4%
COC(=O)c1cc(S(=O)(=O)N(Cc2ccccc2)C(C)(C)C)c[nH]1	?	i	23µM*	18%	6.5µM*	-8%
CC(Oc1ccc(Cl)cc1)C(=O)Nc1sccc1C(N)=O (stereo unspecified)	i	9.2µM*	23%	-31%	3%	-1%
O=C(NN=C(c1ccccc1)c1ccccn1)c1ccccc1	?	?	?	10%	10µM*	-3%
COCCN1Cc2cccc(C(=O)Nc3ccc(C)cc3C)c2C1=O	i	i	/	-20%	/	/
O=C1c2ccc(-c3nc4ccccc4o3)cc2C(=O)N1Cc1ccccc1	i	7.3µM*	6%	-25%	3%	-4%
COc1ccc(Cl)cc1NC(=O)CCc1c(C)nc2c(c1C)c(=O)n(C)c(=O)n2C	i	?	/	7%	/	/
CC1=CC(C)(C)Nc2ccc(OC(=O)CN3C(=O)c4cccc5cccc(c45)C3=O)cc21	i	i	15µM*	-13%	?	-5%
COCc1ccc(-c2c(-c3ccsc3)oc(=O)c3cc(OC)c(OC)cc23)cc1	?	?	3.7µM*	9%	1%	-10%
CC(C)c1ccc(S(=O)(=O)/N=C2\C=C(NS(=O)(=O)c3ccccc3)C(=O)c3ccccc32)cc1	?	?	?	?	?	-5%
CCOc1ccc(NC(=S)NC(=O)/C=C/c2ccc(C)cc2)c([N+](=O)[O-])c1	?	12µM*	?	-23%	12%	-1%
COc1ccc(CNC(=O)CSc2nnc(C)c3c(C)n(-c4ccccc4)nc23)c(OC)c1	i	i	/	3%	/	/
CCN/N=C(\Cc1nc2ccccc2[nH]1)c1ccccc1	i	i	21µM*	-48%	16%	1%
CCOC(=O)c1c(NC(=O)CSc2nnc(-c3c[nH]c4ccccc34)n2C)sc2c1CCCC2	?	i	22%	2%	3%	-4%
CCOC(=O)c1ccc(CNc2ncnc3nc[nH]c23)cc1	i	i	/	26%	/	/
COc1ccc(-n2nc(C(=O)NCC(=O)NCc3ccco3)c3ccccc3c2=O)cc1Cl	i	5.8µM*	?	-26%	0%	-1%
Cc1ccc(Cl)cc1N1CCN(C(c2ccc(F)cc2)c2nnc(-c3ccccc3)o2)CC1 (stereo unspecified)	i	i	/	4%	/	/
CCOC(=O)CNC(=O)N1CCN(S(=O)(=O)c2ccc3c(ccn3C)c2)CC1	i	i	/	-25%	/	/
CCOC(=O)C1CCCN(C(=O)c2cc3c(-c4cccc(OC)c4)nn(C)c3s2)C1 (stereo unspecified)	?	6.5µM*	6.5µM*	-15%	?	-1%
Cc1ccccc1NC(=O)c1sc2nc[nH]c(=O)c2c1C	i	i	-10%	9%	-1%	-9%
Cc1ccc2nc(SCC(=O)NNC(=O)c3ccccc3)[nH]c2c1	i	i	-4%	-5%	-6%	-4%
Cc1ccc(Cl)cc1N1CCN(CCCNc2ncnc3onc(-c4ccc(F)cc4)c23)CC1	i	i	/	17%	/	/
COc1cc(-c2nnc3n(CCc4ccccc4)c(=O)c4ccccc4n23)cc(OC)c1OC	i	i	?	-9%	5%	-7%
Cc1ccc2c(c1)C(c1ccc(F)cc1)N(C(=O)COc1ccc(Cl)cc1Cl)CC(=O)N2 (stereo unspecified)	?	?	/	-11%	/	/
SMILES	KB-3-1 tox	KB-V1 MDR tox	MCF10A rereplic	RGS4 inhibitor	SW480 rereplic	TSG101-PTAP inh
COc1cccc(C2c3[nH]c4ccccc4c3C[C@H]3C(=O)N(C4CCN(Cc5ccccc5)CC4)CC(=O)N23)c1 (stereo partly specified)	?	?	17%	14%	?	-1%
Cc1cccc(NC(=O)Nc2ccc(Oc3c(F)c(F)c(F)c(F)c3F)cc2)c1	i	i	0%	10%	-2%	-5%
CC(=O)c1c(C)[nH]c(C(=O)N2CCCC(C)C2)c1C (stereo unspecified)	i	i	9%	-3%	2.3µM*	-3%
CCOC(=O)c1cccc(NC(=O)CCS(=O)(=O)c2ccc(Br)s2)c1	i	i	0%	13%	-2%	-3%
C/C(=N/NC(=O)c1ccc(C)s1)c1cccc(NC(=O)COc2ccc(Cl)cc2Cl)c1	i	i	9.2µM*	20%	?	-1%
Cc1ccc2oc(C(=O)Nc3ccc(S(=O)(=O)N4CCCCC4C)cc3)cc(=O)c2c1 (stereo unspecified)	i	i	/	5%	/	/
Cc1cccc(NC(=O)c2ccc(CN3CCc4ccccc4C3)cc2)c1C	?	?	23µM*	-14%	13%	-3%
CC(=O)n1cc([C@H]2C=C(C(=O)NCc3ccccc3)O[C@@H](OCc3ccc(CO)cc3)C2)c2ccccc21	i	i	18µM*	-31%	16%	1%
Cc1ccc(S(=O)(=O)Nc2ccc3c(c2)c(C(=O)OC(C)C)c(C)n3S(=O)(=O)c2ccc(C)cc2)cc1	/	/	/	-11%	/	/
Cc1ccc2nc(-c3cccc(Cl)c3)c(Cc3ccccc3)n2c1	i	21µM*	/	/	/	/
Cc1ccc(NC(=O)CSc2nnc3[nH]c(=O)cc(-c4ccccc4)n23)cc1Cl	/	/	/	-1%	/	/
COc1ccc(OC)c2c1C(=O)C(Cl)=C(Cl)C2=O	5.8µM*	5.2µM*	2.6µM*	-149%	?	-1%
CCCCC(=O)NC(c1ccc(N(CC)CC)cc1)c1ccc2cccnc2c1O (stereo unspecified)	4.6µM*	?	?	12%[56.9 µM]	?	-4%
Cc1ccc(-n2nnnc2CNC(=O)c2ccc(F)cc2)cc1C	/	/	/	-2%	/	/
CN(c1cccc(Cl)c1)S(=O)(=O)c1cccc(C(=O)NC2=NCCS2)c1	23µM*	21µM*	?	-17%	?	-4%
CCc1ccc(CN(C)C(=O)c2cc(COc3cccc4cnccc34)on2)cc1	?	i	21µM*	9%	-10%	-5%
CCc1cc(SC#N)cc(C)c1NC(=O)CCl	?	i	16µM*	-9%	23µM*	-6%
O=C(NCc1cccs1)c1ccc2c(c1)N(Cc1ccccc1Cl)C(=O)c1ccccc1S2	i	i	/	-7%	/	/
COc1ccc(C)cc1S(=O)(=O)N(C)CC(=O)N1CCC(C(N)=O)CC1	i	i	-1%	-7%	-10%	-5%
